High-throughput results deposited in PubChem by National Center for Advancing Translational Sciences (NCATS).
Compounds with a hit are over-represented: about 2.2% of the library has one in this group of screens.
aSyn rescue: inhibitors of alpha-synuclein toxicity in yeast; Yeast expressing alpha-synuclein, growth rescue, BacTiter-Glo, 24 h; Potency, µM (top dose mostly 46.1 µM), for the others: at the top dose growth rescue (activation), actives largely listed as activators; 0.14% of 370,000 active; AID 652106; also: % of control where 0% means no effect; nearly all actives have a fitted effect of over 65% in size
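Galactose-induced alpha-syn yeast (OD600=0.02, raffinose-pregrown) + pinned cpd, 24 hr, 30 deg C; growth by BacTiter-Glo luminescence. Growth restoration scores as activation.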
Mito fusion act: mitochondrial division inhibition or fusion activation; S. cerevisiae fusion-defective mutant growth rescue, CellTiterGlo 48 h; Potency, µM (titrated, usually from 46.1 µM), for the others: at the top dose growth rescue (activation), most hits filed as activators; 0.23% of 320,000 active; also: % of control where 0% means no effect; nearly all actives have a fitted effect of over 45% in size
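Growth-rescue viability read-out: after 48 h at the non-permissive 37C in glycerol/ethanol YPEG, yeast mitochondrial fusion mutants are measured by CellTiterGlo luminescence; compounds (23 nl pinned per well) restoring growth score as division inhibitors or fusion activators.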
TDP-43 yeast inh: inhibitors of TDP-43 toxicity in yeast | TDP-43 expressing yeast growth rescue, BacTiter-Glo, 24 h | Potency, µM (titrated, usually from 46.1 µM), inactives show at the highest dose growth rescue (activation), usual class: activators | 1.8% of 410,000 active; also: % of control where 0% means no effect; nearly all actives have a fitted effect of over 50% in size
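Luminescence from BacTiter-Glo reports growth of TDP-43-expressing yeast after 24 hr at 30 deg C with compound. Cells were raffinose-pregrown to mid-log, then seeded in galactose medium at OD600=0.02.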
FUS yeast rescue: suppressors of FUS proteinopathy in yeast | S. cerevisiae FUS-expressing, growth rescue, OD600, 24 h | Potency, µM (titrated, usually from 76.6 µM), most hits filed as activators | 0.24% of 390,000 active | AID 1347120;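 also: plate controls were DMSO vehicle for no effect and reference control for full effect; nearly all actives have a fitted effect of over 55% in size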
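Read-out: OD at 600 nm after 24hr at 30C, reporting rescue of FUS-induced yeast toxicity. Cells at OD 0.005 in galactose (2%) minimal medium; compounds tested in a dilution series; CP55940 titration from 92uM final as control.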
Abeta yeast res: A-beta toxicity reversal in yeast; AID 1347071; 0.063% of 410,000 active; Potency, µM (highest dose often 46.1 µM), actives largely listed as activators; yeast expressing A-beta42, growth rescue, OD600, 48 h; response scale: 0% DMSO, 100% iron-clioquinol control; also: nearly all actives have a fitted effect of over 55% in size
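Yeast A-beta toxicity model in growth medium with pinned compounds, 48 h at 30 C; growth read as absorbance at 600 nm. Normalized to FeCl3/clioquinol equimolar mix (positive) and DMSO (negative).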
Starred values were filed as active, the others as inactive; i = inactive; ? = inconclusive; . = no result given; ! = not confirmed by another sample; [ ] = remark or other dose. Calls follow the shape of the dose curve; as a rule, active = well fitted curve in the direction sought with a large enough effect; inconclusive = small, poorly fitted or top-dose-only effect, or another doubt; inactive = no such curve, though single readings can be large; an effect the other way counts as inactive or inconclusive. Potency is read from the fitted curve at half-maximal effect.

SMILES	aSyn rescue	Mito fusion act	TDP-43 yeast inh	FUS yeast rescue	Abeta yeast res
CCN1CCCCC(NC(=O)c2ccc(F)cc2)C1=O (stereo not drawn)	.	.	.	i	.
COc1ccc(C(=O)Oc2cc(-c3ccc(OC)c(OC)c3)cc(=O)c3c(C)oc(C)c23)cc1	.	.	11%	?	i
C#CCOCCOCCOCCNc1nc(N2CCN(C(=O)CCCCCCCCCCNC(=O)[C@@H](CCSC)n3cc(CCO)nn3)CC2)nc(N2CCN(C(=O)CCCCCCCCCCNC(=O)[C@@H]([C@H](C)O)n3cc(C)nn3)CC2)n1	-7%	1%	-5%	7.9µM*	i
CCn1c2ccccc2c2cc(Nc3cc(C)nc4ncnn34)ccc21	9%	16µM*	16µM*	i	i
Cc1ccc(N2CCN(C(=O)c3nn(C)c4c3CS(=O)(=O)c3ccccc3-4)CC2)c(C)c1	5%	11µM*	?	22µM*!	i
CC(C)(Cc1cc(CC(C)(C)C(=O)O)cc(C(C)(C)C)c1)C(=O)O	3%	3%	35µM*	i	i
COc1cc2c(cc1OC)C(C)N(C(=O)c1sccc1C)CC2 (stereo not drawn)	-19%	1%	?	i	i
CN(C)c1ccc(/C=C/c2ccnc3ccc(Br)cc23)cc1	5%	.	.	.	.
COc1ccc(N2CCN(C(c3cc4cc(C)ccc4[nH]c3=O)c3nnnn3Cc3ccccc3)CC2)cc1 (stereo not drawn)	-5%	0%	-8%	8.9µM*	i
COc1ccc(-c2ccc(=O)n(CC(=O)NCCc3ccccc3)n2)cc1	.	.	?	i	i
O=C(N/N=C/c1ccccc1C(=O)O)c1ccccc1Br	1%	-7%	-4%	i	i
COc1cc2c(cc1OC)CN(c1nc(-c3cccnc3)nc3ccccc13)CC2	3%	-5%	14µM*	i	i
CC(C)COc1ccc(-c2nn(-c3ccccc3)cc2CO)cc1	4%	-41%	28µM*	i	i
COCCNc1oc(/C=C/c2ccc(F)cc2)nc1C#N	.	.	?	i	i
COc1ccc(-c2ccc(C(=O)NCC(C)C)c3occc23)c(C)c1	2%	.	25µM*	i	i
COc1ccc(CNC(=O)c2ccc(CNS(=O)(=O)c3ccc(F)cc3)cc2)cc1	.	.	-13%	i	i
O=C(C1COc2ccccc2O1)N1CCN(S(=O)(=O)c2cc(F)ccc2F)CC1 (stereo not drawn)	-2%[1.84 µM]	1%	28µM*	i	i
COc1ccc(C(=O)N(Cc2cc(OC)c(OC)c(OC)c2)C2CCS(=O)(=O)C2)cc1Cl (stereo not drawn)	.	.	18%	i	i
COC(=O)/C(=C1/Oc2cc(C)oc(=O)c2S1)C(F)(F)F	1%	13%	8.9µM*	.	i
COc1ccc(Oc2c(OC)cc([N+](=O)[O-])c3ncccc23)cc1	3%	.	35µM*	i	i
O=C(NCc1ccc(C(F)(F)F)cc1)c1cccc2c(-c3ccc(F)c(F)c3)coc12	10%	.	0%	i	i
COc1cc(/C=C/C(=O)OCC(=O)NCCC2=CCCCC2)cc(OC)c1OC	14%	.	35µM*	i	i
COc1ccc(N2CCN(C(=O)c3ccc(Nc4nc5ccccc5n5nnnc45)cc3)CC2)cc1	.	.	8%	?	i
CSc1ccc(Cn2c(C)c(C(=O)NCc3ccc(Cl)c(Cl)c3)sc2=O)cc1	1%	.	12%	?	?
CCOc1ccc(OCC)c(NC(=O)CCC(=O)N2CCOc3ccccc32)c1	.	.	10%	i	i
SMILES	aSyn rescue	Mito fusion act	TDP-43 yeast inh	FUS yeast rescue	Abeta yeast res
c1ccc(-c2cnc(CSc3ncnc4sccc34)o2)cc1	3%	1%	22µM*	i	i
COc1cc2oc3ccc(C#Cc4ccccn4)cc3c(=O)c2cc1OC	13µM*	.	9%	i	i
Cc1cccc(C)c1NC(=O)Cn1nnc(-c2ccncc2)n1	.	.	.	i	.
Oc1ccccc1C1C=C(c2ccc3c(c2)OCO3)NC(c2cccc(F)c2)N1 (stereo not drawn)	15%	.	.	.	.
CC(C)c1nnc(NC(=O)c2nc(S(=O)(=O)Cc3ccccc3)ncc2Cl)s1	13%	-38%	8.9µM*	i	i
CCOc1cc(-c2nc(C)c(C(C)=O)n2O)ccc1OCC(=O)Nc1ccc(F)cc1	-4%	0%	14µM*	i	i
CC(=O)N1N=C(N)SC1c1cccc([N+](=O)[O-])c1 (stereo not drawn)	-3%	-3%	4%	i	i
COc1cc(-c2coc3c(C(=O)NCc4ccccc4)cccc23)ccc1O	4%	.	13µM*	?	i
C[C@@]12C(=O)Nc3ccc(Cl)cc3C(=O)N1[C@H]1c3cc(Br)ccc3OC[C@@H]1[C@@H]2c1ccccc1	10%	.	10%	28µM*	i
CC(NC(=O)c1cnn2c1NC(=C1CC1)C=C2C(F)F)c1ccncc1 (stereo not drawn)	9%	.	.	.	.
Cc1ccnc(NC(=S)NC(=O)c2cccs2)c1	-7%	-3%	16µM*	.	i
CS(=O)(=O)Nc1cccc(NC(=O)c2cccc3c(-c4ccc(F)c(F)c4)coc23)c1	0%	.	10%	20µM*	i
O=C(Cc1ccc(Br)cc1)c1ccc(O)cc1O	-11%	7%	?	i	i
CCCCNC(=O)C[C@@H]1C[C@@]2(C(=O)OCC)CCCC=C2N(CCC2=CCCCC2)C1=O	0%	.	35µM*	i	i
COC(=O)c1ccc(NC(=O)CC2C(=O)N(c3ccc(C)cc3)C(=O)N2Cc2ccc(OC)cc2)cc1 (stereo not drawn)	.	.	9%	i	i
CCCC(=O)Oc1c(Sc2ccc(C)cc2)c(C)nn1-c1ccccc1	.	.	11µM*	i	i
COc1cc(OC)c(C2CC(=O)N3CN(c4ccccc4)CSC3=C2C#N)cc1OC (stereo not drawn)	7%	-4%	10%	?	i
CCn1c(-c2csc3ccccc23)n[nH]c1=S	2%	2%	22µM*	.	i
Nc1c(S(=O)(=O)c2ccccc2)c2nc3ccccc3nc2n1Cc1ccco1	-3%	5%	0%	i	i
O=C1CC(c2cccc(Br)c2)c2cc3c(cc2N1)CCC3 (stereo not drawn)	?	-12%	-6%	i	i
Cc1ccc2nc(-c3ccc(C)c(NC(=O)COc4ccc(Cl)cc4)c3)oc2c1	-5%	.	.	.	.
O=C(Cc1ccc(Cl)cc1)NCC(c1cccs1)S(=O)(=O)c1ccc(F)cc1 (stereo not drawn)	.	.	35µM*	?	i
CC(C)Sc1nc(N)nc(-c2cccs2)c1C#N	0%	?	18µM*	i	i[9.22 µM]
COc1cccc(C(=O)Nc2ccccc2C(=O)OCc2cc(=O)n3nc(C4CC4)sc3n2)c1	.	.	13%	i	i
COc1ccccc1N1CCN(C(=O)COc2cc(C)cc3oc(=O)cc(C)c23)CC1	-5%	0%	18%	i	i
COc1ccc(F)cc1S(=O)(=O)NCCc1csc(-c2ccc(Cl)cc2)n1	.	.	?	?	i
